Abeta yeast res: restores growth of yeast expressing A-beta42 peptide; yeast expressing A-beta42, growth rescue, OD600, 48 h; response scale: 0% DMSO, 100% iron-clioquinol control; Potency, µM (highest dose often 46.1 µM), hits mostly activators; 410,000 compounds, 0.063% hits; AID 1347071; further: nearly all actives have a fitted effect of over 55% in size
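Yeast growth medium received pinned compounds, then yeast cells expressing toxic A-beta were added; plates incubated at 30 C for 48 hr. Growth read as absorbance at 600 nm, normalized to DMSO and equimolar FeCl3 plus clioquinol controls.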
Mito fusion act: mitochondrial division inhibition or fusion activation; S. cerevisiae fusion-defective mutant growth rescue, CellTiterGlo 48 h; 320,000 compounds, 0.23% hits; Potency, µM (highest dose often 46.1 µM), inactives show at the top dose growth rescue (activation), most hits filed as activators; AID 485298; further: % of control where 0% means no effect; nearly all actives have a fitted effect of over 45% in size
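Growth-rescue viability read-out: after 48 h at the non-permissive 37C in glycerol/ethanol YPEG, yeast mitochondrial fusion mutants are measured by CellTiterGlo luminescence; compounds (23 nl pinned per well) restoring growth score as division inhibitors or fusion activators.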
aSyn rescue: rescues yeast growth from alpha-synuclein toxicity | Yeast expressing alpha-synuclein, growth rescue, BacTiter-Glo, 24 h | Potency, µM (top dose mostly 46.1 µM), without a hit: at the top dose growth rescue (activation), hits mostly activators | 370,000 compounds, 0.14% hits | AID 652106; further: % of control where 0% means no effect; nearly all actives have a fitted effect of over 65% in size
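Readout is rescue of growth in alpha-synuclein-expressing yeast, so inhibitors of toxicity appear as activators. Growth after 24 hr at 30 deg C in galactose medium is quantified by luminescence.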
TDP-43 yeast inh: rescues yeast growth from TDP-43 toxicity; TDP-43 expressing yeast growth rescue, BacTiter-Glo, 24 h; 410,000 compounds, 1.8% hits; Potency, µM (titrated, usually from 46.1 µM), for the others: top-dose growth rescue (activation), hits mostly activators; further: % of control where 0% means no effect; nearly all actives have a fitted effect of over 50% in size
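Yeast expressing TDP-43 (pregrown in raffinose, seeded at OD600=0.02 in galactose medium) exposed to compounds 24 hr at 30 deg C. Growth read by BacTiter-Glo luminescence; rescue of toxicity appears as increased signal.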
FUS suppressor: FUS proteinopathy suppression in yeast | 390,000 compounds, 0.24% hits | Potency, µM (top dose mostly 76.6 µM), hits mostly activators | S. cerevisiae FUS-expressing, growth rescue, OD600, 24 h | AID 1347120;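 further: plate controls were DMSO vehicle for no effect and reference control for full effect; nearly all actives have a fitted effect of over 55% in size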
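Toxicity suppression screen in FUS-yeast. Cells induced with 2% galactose, starting OD 0.005, treated 24hr at 30C with compounds at multiple final concentrations; growth by OD600.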
Numbers without * were called inactive; i = inactive; u = inconclusive; x = no result given; ! = not confirmed by another sample. Sampled rows, rich in hits. Any-hit rate of the full collection: about 2.2%. The call rests on the fitted dose curve; in most records, active means well fitted curve in the direction sought with a large enough effect; inconclusive means small, poorly fitted or top-dose-only effect, or another doubt; inactive means no such curve, though single readings can be large; an effect the other way counts as inactive or inconclusive. Potency means the concentration at half of the fitted maximal effect.

SMILES	Abeta yeast res	Mito fusion act	aSyn rescue	TDP-43 yeast inh	FUS suppressor
CCCCNC(=S)N1CCn2cccc2C1c1ccc(F)cc1 (configuration not stated)	i	5%	7%	16µM*	u
CC(C)(C)C(=O)N1CCN(c2nc3c(F)cccc3s2)CC1	i	x	x	u	i
Cc1ccc(C(=O)N2CCc3cc(CNC(=O)CSc4ccccc4)ccc32)cc1	i	x	x	u	i
O=C(CCC(=O)N1CCOc2ccccc21)NCc1cccs1	i	x	x	10%	i
CCOc1ccc(N2CC(c3nc4ccccc4n3Cc3ccccc3F)CC2=O)cc1 (configuration not stated)	i	x	x	1%	i
Nc1nc(-c2cc(Cl)cc(Cl)c2OC(F)F)cs1	i	4%	2%	16µM*	i
CCC(=C(c1ccc(OC)cc1)c1ccc(OC)cc1)c1cn(CC(O)CN(CCO)CCO)c2ccccc12 (configuration not stated)	i	0%	-14%	5%	28µM*
CC(C)C(=O)NCC(c1ccc2c(c1)OCO2)N1CCN(c2ccccc2)CC1 (configuration not stated)	i	x	x	8%	i
O=C(NCCNc1ccc([N+](=O)[O-])cc1C(F)(F)F)c1cccc(F)c1	u	14%	-4%	u	x
O=C(CC1CC2CCC1C2)Nc1nc(-c2ccccn2)cs1 (configuration not stated)	14µM*	-9%	25µM*	18µM*	i
CCOc1ccc(NC(=O)CC2C(=O)N(c3cccc(C)c3)C(=O)N2CCC2=CCCCC2)cc1 (configuration not stated)	i	x	x	-24%	35µM*
Cc1ccc(C(=O)NCC(c2ccc3c(c2)OCO3)N2CCOCC2)cc1C (configuration not stated)	i	x	x	15%	i
O=C(CCc1ccccc1)NCCc1ccc(F)cc1	i	1%	8%	-9%	i
N/C(=N\OC(=O)c1cccc(Cl)c1)c1cccnc1	i	5%	4%	u	i
Cc1cc(C(=O)N/N=C/C=C/c2ccccc2)n[nH]1	i	-2%	-10%	1%	i
Cc1cccc(Cn2c(-c3ccccc3)nc3ccccc32)c1	i	x	x	14µM*	i
O=Nc1c(O)n(Cc2ccc(Cl)c(Cl)c2)c2ccccc12	i	17%	13µM*	-92%	i
O=C(Oc1ccccc1/C=C\C(=O)c1cc2ccccc2o1)c1ccccc1	i	6%	28%	22µM*	x
Cc1ccc(NC(=O)CSc2nc3ccccc3nc2N2CCOCC2)cc1	i	-11%	12%	u	32µM*!
CC(=O)Nc1ccc(/C=C/COC(C)=O)cc1C	x	x	x	x	i
COc1cc2nc(SCc3ccc(Cl)cc3Cl)n(Cc3cccs3)c(=N)c2cc1OC	i	12%	0%	25µM*	i
COc1cc2nc(/C=C/c3cc(OC)c(OC)c(OC)c3)sc2cc1SC	i	12%	-3%	-22%	u
Cn1cccc1-c1cc(C(=O)N2CCc3c([nH]c4ccccc34)C2c2ccccn2)[nH]n1 (configuration not stated)	u	14%	1%	4%	18µM*
C=CCN1CCc2c(cc(O)c(O)c2Br)[C@@H](c2ccccc2)C1	i	16µM*	u	12%	i
O=C(Nc1ccc(OCc2ccccc2Cl)cc1)c1cccnc1	i	-20%	-2%	16µM*	i
SMILES	Abeta yeast res	Mito fusion act	aSyn rescue	TDP-43 yeast inh	FUS suppressor
Cc1ccc(C)c(OCC(=O)NC2CCCCCC2)c1	i	9%	11%	11µM*	i
CCN1C(=O)[C@H]2[C@@H](c3ccc(C)cc3)N3C(=O)N(c4cccc(Br)c4)C(=O)[C@@]3(Cc3ccccc3)[C@H]2C1=O	i	1%	-2%	-10%	35µM*
CCOc1ccc(C(=O)Nc2cc(-c3nc4ccccc4[nH]3)ccc2Cl)cc1[N+](=O)[O-]	i	13%	-14%	4µM*	x
Cc1ccc(-c2nc(CCNC(=O)C(=O)Nc3ccc(C)cc3C)cs2)cc1	i	x	x	22%	i
CCOc1ccc(CN2C(=O)c3ccccc3Sc3ccc(C(=O)N4CCN(C)CC4)cc32)cc1	i	x	x	16%	i
O=c1cc(O)cc(/C=C/c2ccc(O)c(O)c2)o1	x	16µM*	7%	x	x
Cc1ccc(-c2nc3c4ccccc4ccn3c2Cc2ccccc2)cc1	i	x	0%	0%	u
O=C(Nc1ccc2c(c1)OCO2)N1CCN(c2cccc(C(F)(F)F)c2)CC1	i	-10%	-9%	10µM*	i
Oc1ccccc1Cc1c(O)ccc2ccccc12	i	9%	18%	16µM*	i
CN=C(Nc1ccc(C)c(C)c1)SC1CC(=O)N(c2ccc(OC)cc2)C1=O (configuration not stated)	i	-2%	u	25%	i
COc1ccc(CC(=O)Nc2cccc(SC)c2)cc1	i	2%	0%	13µM*	x
COC(=O)c1cccc(NC(=O)c2cccc([N+](=O)[O-])c2)c1	i	1%	0%	13µM*	i
Oc1ccccc1C=NNC(=S)Nc1ccc(F)cc1	i	x	22µM*	u	i
CCN(CC)CCOC(=O)c1ccc(NC(=O)c2cc3c(s2)-c2ccccc2OC3)cc1	i	x	-2%	22%	i
COC(=O)C(C)Nc1cccc(Br)c1 (configuration not stated)	i	-2%	-16%	2%	i
Cn1c(=O)cc(OCC(=O)N2CCN(c3ccc(F)cc3)CC2)c2ccccc21	i	x	x	7%	i
Cn1c(=O)[nH]c2nnc(-c3ccc(Cl)c(Cl)c3)nc2c1=O	i	2.5µM*	-3%	-6%	i
O=c1c(Sc2ccccc2)c(C(F)(F)F)[nH]n1-c1ccccc1	i	7%	x	14µM*	i
Cc1ccn2c(C=O)c(-c3ccc(F)cc3)c(C=O)c2c1	i	17%	-8%	20µM*	i
COc1ccc(/C=C/C(=O)Oc2ccc(C=O)cc2OC)cc1	i	x	1%	28%	i
COc1ccc2c(c1)-c1nc(NC(=O)c3cccs3)sc1CC2	i	-2%	-2%	18µM*	u
CCCCNC(=O)N1CCCC1C(=O)Nc1cccc(OC)c1 (configuration not stated)	x	x	x	x	i
Cc1ccc(Cl)cc1-n1c(CCC(=O)O)ccc1-c1cccs1	i	x	x	13µM*	i
O=C(CCl)Nc1ccccc1Sc1ccc(Cl)cc1	i	2%	x	11µM*	i
CCc1nnc(SC(CC)C(=O)Nc2cc(C)ccc2C)c2cc3occc3n12 (configuration not stated)	i	x	x	13%	i
